Measured values published in PubChem BioAssay (Tox21).
Records with an inconclusive call do not appear. Activity calls are given as the source filed them. Unless noted, calls follow the shape of the dose curve; as a rule, active = well fitted cell-killing curve with a large enough effect in the repeat runs; inconclusive = weak or mixed curves, or effect the other way; inactive = no such curve, though single readings can be large or run the other way.

Target: Vitamin D3 receptor (Homo sapiens) (UniProt P11473)
Sequence (P11473 whole entry, looked up): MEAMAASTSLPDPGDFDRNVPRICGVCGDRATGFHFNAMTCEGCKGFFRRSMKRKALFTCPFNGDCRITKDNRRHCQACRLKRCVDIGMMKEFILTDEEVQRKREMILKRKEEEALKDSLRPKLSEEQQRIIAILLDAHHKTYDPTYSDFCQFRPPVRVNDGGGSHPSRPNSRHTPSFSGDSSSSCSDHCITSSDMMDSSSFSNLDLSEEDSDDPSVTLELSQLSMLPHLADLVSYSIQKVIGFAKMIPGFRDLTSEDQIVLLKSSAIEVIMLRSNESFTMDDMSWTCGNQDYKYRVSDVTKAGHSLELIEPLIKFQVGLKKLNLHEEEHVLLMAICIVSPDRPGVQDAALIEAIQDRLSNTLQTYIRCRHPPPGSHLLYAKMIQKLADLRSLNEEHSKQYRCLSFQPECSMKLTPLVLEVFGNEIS
Experiment: qHTS assay to identify small molecule antagonists of the vitamin D receptor (VDR) signaling pathway (AID 743223; active = well fitted inhibition curve with a large enough effect in the signal ratio in the repeat runs, not every such curve was filed as active; the % refers to the signal ratio)
Conditions: VDR-UAS-bla HEK293T, beta-lactamase FRET ratio, 16 h; series mostly up to 61 µM
Summary of the method: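 Beta-lactamase reporter read-out: FRET substrate fluorescence after 2 h at room temperature, following 16 h exposure of VDR-bla cells to test compound plus 3 nM (final) 1alpha,25-dihydroxyvitamin D3 agonist at 37C.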
In the case of `COC(=O)c1ccccc1C(=O)OC`, the outcome is reported as “inactive”.
For `O=c1n(Cl)c(=O)n(Cl)c(=O)n1Cl`, the outcome was “inactive”.
For `Oc1ccccc1Cl`, the outcome was “inactive”.
With `Clc1ccc(Cl)cc1` the outcome was “inactive”.
For `O=c1[nH]c(=O)[nH]c(=O)[nH]1`, the outcome was “inactive”.
In the case of `CNC(=O)Oc1ccccc1OC(C)C`, the outcome is reported as “inactive”.
In the case of `CC(=O)C=C(C)C`, the outcome is reported as “inactive”.
With `CCOC(=O)c1ccccc1C(=O)OCC` the outcome was “inactive”.
For `C1CC2OC2CC1C1CO1` (stereo not given), the outcome was “inactive”.
With `COC(=O)NC(=S)Nc1ccccc1NC(=S)NC(=O)OC` the outcome was “inactive”.
For `COC(=O)c1ccccc1N`, the outcome was “inactive”.
In the case of `Cc1ccc(N)cc1N`, the outcome is reported as “inactive”.
For `[O-][Cl+2]([O-])O`, the outcome was “inactive”.
With `O=NN1CCCC1` the outcome was “inactive”.
With `CN(C)CCO` the outcome was “inactive”.
In the case of `C#CCN(C)[C@H](C)Cc1ccccc1`, the outcome is reported as “inactive”.
With `Cc1cc(Cl)ccc1O` the outcome was “inactive”.
In the case of `CCC[N+](=O)[O-]`, the outcome is reported as “inactive”.
In the case of `Cc1ccc([N+](=O)[O-])cc1C`, the outcome is reported as “inactive”.
With `C=CC(N)=O` the outcome was “inactive”.
For `O=S(=O)(c1ccc(Cl)cc1)c1cc(Cl)c(Cl)cc1Cl`, the outcome was “inactive”.
In the case of `COc1ccc2c3c1O[C@H]1[C@@H](O)C=C[C@H]4[C@@H](C2)N(C)CC[C@@]341`, the outcome is reported as “inactive”.
For `O=[N+]([O-])c1ccc(Oc2ccc(Cl)cc2Cl)cc1`, the outcome was “inactive”.
With `Cc1ccccc1O` the outcome was “inactive”.
With `c1ccc(OP(Oc2ccccc2)Oc2ccccc2)cc1` the outcome was “inactive”.

System: not listed separately
Experiment: qHTS assay to identify small molecule agonists of the vitamin D receptor (VDR) signaling pathway - cell viability counter screen (AID 743224); also: nearly all actives have a fitted effect of over 50% in size
Conditions: VDR-bla HEK293T viability, CellTiter-Glo luminescence, 16 h; series mostly up to 62.6 µM
Summary of the method: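 VDR-bla cells were preincubated 4 h at 37C/5% CO2, then exposed to compounds for 16 h. After the 2 h room-temperature bla FRET read, CellTiter-Glo was added to the same wells and luminescence read after 30 min.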
For `COC(=O)c1ccccc1C(=O)OC`, the outcome was “inactive”.
In the case of `Oc1ccccc1Cl`, the outcome is reported as “inactive”.
With `O=C1CCCN1` the outcome was “inactive”.
In the case of `Clc1ccc(Cl)cc1`, the outcome is reported as “inactive”.
In the case of `O=c1[nH]c(=O)[nH]c(=O)[nH]1`, the outcome is reported as “inactive”.
For `CNC(=O)Oc1ccccc1OC(C)C`, the outcome was “inactive”.
For `CC(=O)C=C(C)C`, the outcome was “inactive”.
With `CCOC(=O)c1ccccc1C(=O)OCC` the outcome was “inactive”.
With `COC(=O)c1ccccc1N` the outcome was “inactive”.
For `[O-][Cl+2]([O-])O`, the outcome was “inactive”.
In the case of `O=[N+]([O-])c1ccccc1`, the outcome is reported as “inactive”.
In the case of `O=NN1CCCCCCC1`, the outcome is reported as “inactive”.
With `CN(C)CCO` the outcome was “inactive”.
In the case of `C#CCN(C)[C@H](C)Cc1ccccc1`, the outcome is reported as “inactive”.
With `CC(C)NC(=O)N1CC(=O)N(c2cc(Cl)cc(Cl)c2)C1=O` the outcome was “inactive”.
For `Cc1cc(Cl)ccc1O`, the outcome was “inactive”.
In the case of `CCC[N+](=O)[O-]`, the outcome is reported as “inactive”.
In the case of `C=CC(N)=O`, the outcome is reported as “inactive”.
With `C=CCO` the outcome was “inactive”.
In the case of `O=S(=O)(c1ccc(Cl)cc1)c1cc(Cl)c(Cl)cc1Cl`, the outcome is reported as “inactive”.
For `COc1ccc2c3c1O[C@H]1[C@@H](O)C=C[C@H]4[C@@H](C2)N(C)CC[C@@]341`, the outcome was “inactive”.
For `O=[N+]([O-])c1ccc(Oc2ccc(Cl)cc2Cl)cc1`, the outcome was “inactive”.
In the case of `CC(C)(C)OOC(C)(C)C`, the outcome is reported as “inactive”.
In the case of `Cc1ccccc1O`, the outcome is reported as “inactive”.
In the case of `c1ccc(OP(Oc2ccccc2)Oc2ccccc2)cc1`, the outcome is reported as “inactive”.
